HIV RNase H inh-1 = inhibitors of HIV-1 reverse transcriptase RNase H | P04585 | RT-RNase H RNA/DNA duplex cleavage, fluorescence | inhibition, % at 10 µM | hit rate 1.9% among 65,000; in the data active = inhibition above about 50%
RmlC RmlD mix = inhibitors of RmlC and RmlD coupled enzymes | RmlC/RmlD coupled enzyme inhibition, 384-well mixture HTS | inhibition, % at 5.5 µM | hit rate 0.39% among 110,000 | AID 1532; in the data active = inhibition above about 30%, passing the limit was not always enough; inconclusive = no clear call, values can overlap the other calls
HIV RNase H inh-2 = confirmation of HIV-1 reverse transcriptase RNase H inhibitors | shares compounds with HIV RNase H inh-1 | Recombinant RT RNase H, fluorescent RNA/DNA duplex cleavage | inhibition, % at 10 µM | hit rate 39% among 1,000 | AID 651; in the data active = inhibition above about 48%; inconclusive = no clear call, values can overlap the other calls
Active calls of the source: *. The entries come from a sample that favours hits as a whole.

How did COC(=O)C(Cc1ccccc1)NS(=O)(=O)c1ccc(F)cc1Br (stereo unspecified) do in these assays?
RmlC RmlD mix: 7

How did CCOC(=O)c1cccc(NS(=O)(=O)c2ccc(NC(C)=O)cc2)c1 do in these assays?
RmlC RmlD mix: 4

How did Clc1ccc(SCCn2ccnc2)cc1 do in these assays?
HIV RNase H inh-1: -7; RmlC RmlD mix: 15

Results for COc1ccc(CCNC(=O)CCCn2c(SCC#N)nc3ccccc3c2=O)cc1OC ?
HIV RNase H inh-1: -14; RmlC RmlD mix: 15

What do the screens show for `O=C(NCc1cccnc1)c1cn(CCc2ccccc2)nn1`?
HIV RNase H inh-1: -3; RmlC RmlD mix: 4

What do the screens show for `CCOC(=O)c1c(N)sc2c1CCC1C(=O)N(C3CCCCC3)C(=O)C21` (stereo unspecified)?
HIV RNase H inh-1: 74*; RmlC RmlD mix: -5; HIV RNase H inh-2: 68*

What do the screens show for `CN1CCN(C2=C(Cl)C(=O)N(c3ccc(Cl)cc3)C2=O)CC1`?
HIV RNase H inh-1: 82*; RmlC RmlD mix: -8; HIV RNase H inh-2: 40

What do the screens show for `N#CC1=C(N)SC(N)=C(C#N)C1c1ccc(C(F)(F)F)cc1`?
HIV RNase H inh-1: 61*; RmlC RmlD mix: -7; HIV RNase H inh-2: 15

Results for Cc1nc2ccc(NS(=O)(=O)c3ccc4c(c3)OCCO4)cc2s1 ?
RmlC RmlD mix: -8

What do the screens show for `c1ccc(-n2nnc3c(N4CCOCC4)ncnc32)cc1`?
HIV RNase H inh-1: 67*; RmlC RmlD mix: 8; HIV RNase H inh-2: 15

How did COc1ccccc1NC(=O)c1sc2nc(-c3ccco3)ccc2c1N do in these assays?
HIV RNase H inh-1: 84*; RmlC RmlD mix: 10; HIV RNase H inh-2: 45

Results for Cc1sc2nc(SCC(=O)NCc3ccco3)n(CCc3ccccc3)c(=O)c2c1C ?
HIV RNase H inh-1: 82*; RmlC RmlD mix: 9; HIV RNase H inh-2: 59*

Results for CCOc1ccc(-c2nnc(N(CC)C(=O)C3CCC3)s2)cc1 ?
HIV RNase H inh-1: 66*; RmlC RmlD mix: -15; HIV RNase H inh-2: 1

How did CCOC(=O)c1cc2sccc2n1CC(=O)N1c2ccccc2CC1C (stereo unspecified) do in these assays?
HIV RNase H inh-1: 57*; RmlC RmlD mix: 8; HIV RNase H inh-2: inconclusive

Results for COC(=O)c1oc2ccc(Br)cc2c1NC(=O)CN1CCN(C)CC1 ?
HIV RNase H inh-1: -4; RmlC RmlD mix: -11

What do the screens show for `CCc1ccc(N/C(SC)=C(/C#N)C(N)=O)cc1`?
HIV RNase H inh-1: -18; RmlC RmlD mix: -3

Results for COc1ccc(C2(O)CCN(CCCCOc3ccccc3)CC2)cc1 ?
HIV RNase H inh-1: 2; RmlC RmlD mix: -7

How did Cc1cccn2c(=O)c3cc(C#N)c(=NC(=O)c4ccncc4)n(CCCOC(C)C)c3nc12 do in these assays?
HIV RNase H inh-1: -2; RmlC RmlD mix: inconclusive

How did CCC(=O)c1cc2c(C)cc(=O)oc2c(C)c1OC do in these assays?
RmlC RmlD mix: -4

Results for Cc1ccc2oc3c(c(=O)c2c1)C(c1cccc(Br)c1)N(Cc1ccco1)C3=O (stereo unspecified) ?
HIV RNase H inh-1: 60*; RmlC RmlD mix: 7; HIV RNase H inh-2: inconclusive

Results for COc1ccc(OC)c(CCNC(=O)Cn2sc3nc(C)cc(C)c3c2=O)c1 ?
HIV RNase H inh-1: 97*; RmlC RmlD mix: 7; HIV RNase H inh-2: 57*

What do the screens show for `O=C(COc1ccc(Cl)cc1)Nc1ccccc1C(=O)NCc1ccco1`?
HIV RNase H inh-1: 10; RmlC RmlD mix: -8

What do the screens show for `O=c1cc2c(nn1Cc1ccccc1Cl)-c1ccccc1CC2`?
RmlC RmlD mix: -12

How did COCCN1Cc2cccc(C(=O)Nc3ccc(C)c(C)c3)c2C1=O do in these assays?
HIV RNase H inh-1: -6; RmlC RmlD mix: -10

What do the screens show for `Cc1ccc(-c2csc(N3CCC(NS(=O)(=O)c4ccc5c(c4)OCCO5)CC3)n2)cc1`?
HIV RNase H inh-1: -6; RmlC RmlD mix: -7

How did COC(=O)Cc1c(C)c2cc(Cl)c(OC(=O)c3ccco3)cc2oc1=O do in these assays?
HIV RNase H inh-1: -16

Results for O=c1c2ccccc2sn1-c1cc(S(=O)(=O)N2CCOCC2)ccc1N1CCCC1 ?
RmlC RmlD mix: -7

Results for C[n+]1cc(-c2ccccc2)n2c1CCCCC2 ?
RmlC RmlD mix: 13

How did CCOc1ccc2nc(SCC(=O)Nc3cc4c(cc3C(C)=O)OCO4)[nH]c2c1 do in these assays?
RmlC RmlD mix: 9

How did CCOc1ccc(N(CC(=O)Nc2ccc3c(c2)OCCO3)S(=O)(=O)c2c(C)noc2C)cc1 do in these assays?
HIV RNase H inh-1: 56*; RmlC RmlD mix: -12; HIV RNase H inh-2: 12

Results for COc1ccc(C2/C=C\CN(C(=O)NC(C)C)CC(=O)N2Cc2ccc(F)cc2)cc1 (stereo unspecified) ?
RmlC RmlD mix: 3

High-throughput results (PubChem BioAssay)
